Screening data from PubChem.
Shn3 3UTR inh – Schnurri-3 reporter inhibition in Clone20 osteoblasts | AID 588674 | Clone20 osteoblast Shn3 3'UTR firefly luciferase, 24 h | inhibition, % at 12.5 µM | 360,000 tested, 0.52% active;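 active = mean inhibition of at least 75% with every replicate also reaching 75%; inconclusive = mean inhibition at least 75% but some replicate below; inactive = mean inhibition below 75%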;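 note: 0% = median of neutral control wells and 100% = pilot-screen positive control compound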
CF NFkB block – blocks PAF-induced NF-kB reporter in cystic fibrosis cells; 360,000 tested, 0.86% active; KKLEB NF-kB-GFP reporter, GFP fluorescence overnight; inhibition, % at 5 µM;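 active = at least 50% inhibition at 5 µM, scaled per plate between neutral and stimulator controls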;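 note: PAF is a Pseudomonas aeruginosa culture filtrate used as stimulus; plate controls were PAF-stimulated DMSO wells for no effect and unstimulated DMSO wells for full effect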
HIF-2a block – inhibitors of HIF-2a. inhibition, % at 18.8 µM. 786-0 RCC cells HIF-2a reporter, luciferase luminescence, overnight. 360,000 tested, 0.72% active;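 active = inhibition of the luminescence signal of 40% or more relative to plate controls, in a single-dose primary screen at 18.75 µM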
Peg3 promoter – reduces Peg3 promoter-driven luciferase expression in HeLa. 360,000 tested, 1.7% active. AID 588405. inhibition, % at 20 µM. HeLa PEG-Prom luciferase reporter, luminescence, overnight;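 active = inhibition of at least 50% at 20 µM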
KKLEB tox – counter-screen for CF NF-kB inhibitors: cytotoxicity; KKLEB CF airway cells viability, ATPlite luminescence, overnight; hits give low values; cells stimulated with P. aeruginosa culture filtrate; activity change (cytotoxicity), % at 5 µM; 360,000 tested, 0.36% active;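 active = corrected activity change at or below -50% at 5 µM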
MITF TRPM1 inh – inhibitors of MITF-driven TRPM1 promoter in melanoma cells; 330,000 tested, 0.83% active; inhibition, % at 12.5 µM; SK-MEL-5 TRPM1 promoter luciferase, 24 h;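 active = mean inhibition across replicates of 60% or more, whatever share of single replicates reaches that level; inconclusive = some that reach 60%, reason not given; inactive = mean inhibition across replicates below 60%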
CF NFkB inh conf – confirmation of cystic fibrosis induced NF-kB inhibitors. shares compounds with CF NFkB block. inhibition, % at 5 µM. 1,300 tested, 64% active. KKLEB CF airway cells, PAF-induced NF-kB-GFP fluorescence, overnight; in the data active = inhibition above about 40%;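 note: stimulus PAF is a Pseudomonas aeruginosa filtrate and not platelet activating factor; plate controls were DMSO wells with stimulus for no effect and unstimulated DMSO wells for full effect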
Mdm2-MdmX confirm – Mdm2/MdmX (human) interaction inhibition, confirmed. shares compounds with HIF-2a block. SaOS-2 split-luciferase Mdm2/MdmX complementation, luminescence. inhibition, % at 8 µM. 740 tested, 99% active. AID 504601;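 active = mean inhibition of the luminescence signal across two replicates at or above 26 percent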
HIF-2a inh conf – HIF-2a inhibition, single concentration confirmation; 1,800 tested, 56% active; AID 651580; 786-0 RCC cells, HIF-2a luciferase reporter luminescence, overnight; inhibition, % at 18.8 µM; shares compounds with HIF-2a block;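 active = mean inhibition across four replicates of at least 40 percent at the single tested concentration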
HIF-1a cs – inhibits HIF-1a reporter, a counter-screen for HIF-2a inhibitors; inhibition, % at 18.8 µM; shares compounds with HIF-2a block; MiaPaCa-2 HIF-1a luciferase reporter, desferoxamine, overnight; 1,800 tested, 72% active;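 active = mean inhibition of the reporter signal across four replicates at the single tested dose of 50% or more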
Active calls of the source: *. Rows were chosen to be rich in hits. Some 2.7% of all compounds tested hit in one or more screens of this group.

Results for COc1ccc(CCN(C(=S)Nc2ccccc2)C2CC(=O)N(c3ccccc3)C2=O)cc1 (stereo unspecified) ?
Shn3 3UTR inh: 22; CF NFkB block: -7; HIF-2a block: -4; Peg3 promoter: 0; KKLEB tox: 1; MITF TRPM1 inh: -6

How did CCCCCCSc1cc(-c2nc3ccc(C)cn3c2NCc2ccccc2)ccc1OC do in these assays?
Shn3 3UTR inh: -4; CF NFkB block: 53*; HIF-2a block: -52; Peg3 promoter: 50; KKLEB tox: -3; MITF TRPM1 inh: 0; CF NFkB inh conf: 30

How did COc1ccc(-c2[nH]ncc2-c2ccc3c(c2)OCCO3)c(O)c1 do in these assays?
Shn3 3UTR inh: 11; CF NFkB block: 89*; HIF-2a block: 25; Peg3 promoter: 27; KKLEB tox: -16; MITF TRPM1 inh: 4; CF NFkB inh conf: 102*; Mdm2-MdmX confirm: 96*

What do the screens show for `C[C@@H]1CCCCO[C@H](CN(C)Cc2ccc3c(c2)OCO3)[C@@H](C)CN([C@H](C)CO)C(=O)c2cc(NC(=O)c3ccccc3)ccc2O1`?
Shn3 3UTR inh: 3; CF NFkB block: 18; HIF-2a block: -3; Peg3 promoter: -7; KKLEB tox: -11

What do the screens show for `COc1ccccc1/C=N/NC(=O)c1cccc(OC(F)(F)C(F)F)c1`?
Shn3 3UTR inh: 4; CF NFkB block: 28; HIF-2a block: -44; Peg3 promoter: -7; KKLEB tox: -10; MITF TRPM1 inh: 1

Results for Cc1ccc(F)c(S(=O)(=O)NC(=O)C2(C)CCN2C(=O)Cc2ccsc2)c1 (stereo unspecified) ?
Shn3 3UTR inh: -14; CF NFkB block: 8; HIF-2a block: 4; Peg3 promoter: 1; KKLEB tox: 13

What do the screens show for `N/C(=C\C(=O)c1cc(Cl)ccc1O)C(Cl)(Cl)Cl`?
Shn3 3UTR inh: 40; CF NFkB block: 54*; HIF-2a block: 25; Peg3 promoter: 29; KKLEB tox: 5; MITF TRPM1 inh: 51; CF NFkB inh conf: -62; Mdm2-MdmX confirm: 103*

Results for c1ccc2sc(-n3cc(C4CCCCC4)nn3)nc2c1 ?
HIF-2a block: -197

How did O=C(NCc1cccnc1)/C(=C\c1ccc(-c2cccc(Cl)c2)o1)S(=O)(=O)c1ccccc1 do in these assays?
Shn3 3UTR inh: 97*; CF NFkB block: 70*; HIF-2a block: 98*; Peg3 promoter: 104*; KKLEB tox: -19; MITF TRPM1 inh: 90*; CF NFkB inh conf: 77*; HIF-2a inh conf: 99*; HIF-1a cs: 105*

Results for CCCCN(CCCNC(=O)c1ccc2c(c1)NC(=O)CN2C)c1ccccc1 ?
Shn3 3UTR inh: 14; CF NFkB block: 65*; HIF-2a block: 45*; Peg3 promoter: 66*; KKLEB tox: -30; CF NFkB inh conf: 6; HIF-2a inh conf: 49*; HIF-1a cs: 94*

What do the screens show for `COc1cccc(NC(=O)C2CCCN2C(=O)Nc2ccccc2)c1` (stereo unspecified)?
Shn3 3UTR inh: 3; CF NFkB block: -4; HIF-2a block: -2; Peg3 promoter: 12; KKLEB tox: 0; MITF TRPM1 inh: -7

What do the screens show for `CCOC(=O)C(=Cc1ccc(OCc2ccc([N+](=O)[O-])cc2)c(OC)c1)C(=O)OCC`?
Shn3 3UTR inh: 84; CF NFkB block: 54*; HIF-2a block: 93*; Peg3 promoter: 58*; KKLEB tox: -3; MITF TRPM1 inh: 4; CF NFkB inh conf: -253; HIF-2a inh conf: 98*; HIF-1a cs: 108*

How did C=C1CCC(O)C2(C)CCC3C(C)C(=O)OC3C12O (stereo unspecified) do in these assays?
Shn3 3UTR inh: -21; CF NFkB block: 18; HIF-2a block: 13; Peg3 promoter: 1; KKLEB tox: -11; MITF TRPM1 inh: 0

Results for CCn1c2ccccc2c2cc(/C=N/O)ccc21 ?
Shn3 3UTR inh: 14; CF NFkB block: 72*; HIF-2a block: 3; Peg3 promoter: -20; KKLEB tox: -9; MITF TRPM1 inh: -2; CF NFkB inh conf: 62*

What do the screens show for `Cc1c(-c2ccccc2)oc2c(C(=O)N3CCN(c4ccc([N+](=O)[O-])cc4)CC3)cccc2c1=O`?
Shn3 3UTR inh: 26; CF NFkB block: 82*; HIF-2a block: 27; Peg3 promoter: 2; KKLEB tox: -20; MITF TRPM1 inh: -19; CF NFkB inh conf: 82*; Mdm2-MdmX confirm: 87*

Results for Cc1noc2ncnc(Sc3ccccc3Cl)c12 ?
Shn3 3UTR inh: -10; CF NFkB block: 53*; HIF-2a block: 67*; Peg3 promoter: 115*; KKLEB tox: -5; MITF TRPM1 inh: 20; CF NFkB inh conf: -69; HIF-2a inh conf: 10; HIF-1a cs: 24

Results for OC[C@H]1O[C@@H](c2nc3ccc(-c4nc(-c5cccs5)no4)cc3[nH]2)C[C@@H]1O ?
Shn3 3UTR inh: -94; CF NFkB block: 20; HIF-2a block: -278; Peg3 promoter: -250; KKLEB tox: -12

How did CC1(C(=O)Nc2cccc(OC(F)(F)F)c2)Cc2c(-c3cccc(C(N)=O)c3)ccnc2O1 (stereo unspecified) do in these assays?
Shn3 3UTR inh: 11; CF NFkB block: -17; HIF-2a block: 14; Peg3 promoter: 30; KKLEB tox: 2

Results for CC(=O)OC1CCC2(C)C(CCC3C4CC=C(C(C)=O)C4(C)OC(=O)CC32)C1 (stereo unspecified) ?
Shn3 3UTR inh: inconclusive; CF NFkB block: 96*; HIF-2a block: 66*; Peg3 promoter: 111*; KKLEB tox: -14; CF NFkB inh conf: 101*; HIF-2a inh conf: 62*; HIF-1a cs: 105*

Results for CCOc1cc(/C=C2\COc3ccccc3C2=O)cc(Br)c1OCC(=O)N(C)C ?
Shn3 3UTR inh: 75; CF NFkB block: 98*; HIF-2a block: 91*; Peg3 promoter: 105*; KKLEB tox: -32; MITF TRPM1 inh: 89*; CF NFkB inh conf: -196; HIF-2a inh conf: 60*; HIF-1a cs: 105*

What do the screens show for `O=C(Cn1nnc(-c2ccccc2)c1COc1ccc2ccccc2c1)NCC1CC1`?
Shn3 3UTR inh: 4; CF NFkB block: 1; HIF-2a block: 7; Peg3 promoter: 11; KKLEB tox: -17
